High-throughput results deposited in PubChem by National Center for Advancing Translational Sciences (NCATS).
Only some compounds are listed: those with a hit (about 21% of all), similar ones and a draw of the others.
Pf growth 96h – P. falciparum growth inhibition at 96 hours; Potency, µM (highest dose often 28.7 µM), inactives show at the top dose activity change, negative = inhibition, actives largely listed as inhibitors; actives 6.9% (n = 320,000); P. falciparum luciferase reporter growth, 96 h; note: potency is the fitted concentration of half-maximal effect; % is set by controls: 0 for no effect and ±100 for the full control effect
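Luminescence readout: decreased luciferase signal marks inhibited growth of reporter-expressing P. falciparum in infected red cells (2% hematocrit, 0.05% parasitemia final), exposed to compound two generations (96 h, 37 C, 5% CO2).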
Pf growth 48h – inhibits P. falciparum growth in the first generation, 48 h | P. falciparum luciferase growth in erythrocytes, 48 h | Potency, µM (series often up to 28.7 µM), without a hit: at the highest dose activity change, negative = inhibition, most hits filed as inhibitors | actives 5.9% (n = 310,000) | AID 504832; note: potency is the fitted concentration of half-maximal effect; % is set by controls: 0 for no effect and ±100 for the full control effect
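Luminescence readout; reporter = integrated firefly luciferase in P. falciparum. RBC culture at 2% hematocrit, 0.1% parasitemia final, 37 C/5% CO2; decreased signal taken as growth inhibition.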
CHX counter – counter-screen hit for Shiga toxin inhibitors, cycloheximide | actives 12% (n = 300,000) | max response, % | cell reporter, cycloheximide protein synthesis inhibition counterscreen; in the data active = max response mostly above about 13%, no sharp cut-off; inactive = mostly below about 14%; note: read at 38.3 µM for the half of the compounds with a filed dose; 0% is about no effect
NS1 function inh – inhibitors of influenza NS1 protein function; Potency, µM (doses to about 46.1 µM), inactives show top-dose activity, positive = more growth; actives 0.4% (n = 270,000); AID 2326; calls by dose curve; note: potency is the fitted concentration of half-maximal effect; actives are rising curves; nearly all actives have a fitted effect of over 50% in size
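Growth recovery, yeast-based: influenza A NS1 expressed in S. cerevisiae causes slow growth, and suppressors are detected by OD600. The parent strain without NS1 is used as positive control.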
Sm TGR inh – inhibitors of Schistosoma mansoni thioredoxin glutathione reductase | Q962Y6 | purified TGR, DTNB reduction, TNB absorbance 405 nm | actives 3% (n = 360,000) | AID 485364 | Potency, µM (series often up to 114 µM), for the others: at the highest dose activity change, negative = inhibition, most hits filed as inhibitors; note: potency is the fitted concentration of half-maximal effect; % is set by controls: 0 for no effect and ±100 for the full control effect; nearly all actives have a fitted effect of over 60% in size
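First, TGR (20 nM dispensed) and NADPH were mixed with compound. Second, a 15 min room-temperature incubation followed. Third, further NADPH and then DTNB were added to start the reaction. Finally, TNB absorbance was monitored kinetically.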
Shiga inhibitor – blocks Shiga toxin action in Vero cells; Vero cells, Shiga toxin protein synthesis inhibition reporter; inhibition, % at 38.7 µM; actives 9.2% (n = 290,000); AID 2315; in the data active = inhibition mostly above about 28%, no sharp cut-off; inactive = mostly below about 43%; note: 0% is about no effect
Numbers without * were called inactive; ? = inconclusive; nt = no result given; [ ] = remark or other dose. Unless noted, calls come from the whole dose curve; as a rule, active = well fitted curve in the direction sought with a large enough effect; inconclusive = small, poorly fitted or top-dose-only effect, or another doubt; inactive = no such curve, though single readings can be large; an effect the other way counts as inactive or inconclusive.

SMILES	Pf growth 96h	Pf growth 48h	CHX counter	NS1 function inh	Sm TGR inh	Shiga inhibitor
O=C(/C=C/c1ccco1)NC1CCCC1	?	-4%	7	-1%	4.5µM*	28
Cc1ccc(C)c(Sc2ccc(NC(=O)CCl)cc2)c1	?	?	-1	-57%	?	-14
Cc1ccc(NC(=O)c2ccc(NCCc3ccccc3)c([N+](=O)[O-])c2)cc1F	8.3µM*	0%	-1	-13%	-14%	-9
O=C(Cn1nc(-c2cccc(Cl)c2)ccc1=O)Nc1ccccc1Br	-2%	22%	4	2%	3%[57.1 µM]	-13
Nn1c(SCC(=O)NCCC2=CCCCC2)nnc1C(F)(F)F	4%	nt	-3	3%	-6%	-6
CCN(CC)S(=O)(=O)c1cccc(NC(=O)c2cc(-c3cccs3)nn2-c2ccccc2)c1	12µM*	-19%	3	?	1%	-3
Cc1ccccc1-n1cc(C(=O)c2cc(Cl)ccc2O)cc(C#N)c1=O	2.6µM*	5.2µM*	-3	-23%	-20%	-7
O=C(Nc1cccc(C(=O)Nc2cccc(Br)c2)c1)c1ccccc1	?	?	12	-1%	12%	20
C/C(CC(=O)NC12CC3CC(CC(C3)C1)C2)=N\NC(=O)c1cnccn1	?	25%	7	nt	-2%	20
CN(C)S(=O)(=O)c1cccc(C(=O)Nc2cc(Cl)cc(Cl)c2)c1	nt	-72%	2	-16%	2%	40
O=C(CSc1ncc(-c2ccccc2)nn1)NCc1ccco1	6%	0%	-2	8%	?	-4
Cc1cccc(OCCC(=O)N(C)CC(=O)Nc2cccc3ccccc23)c1	-15%	-18%	-1	-4%	-10%	-1
COc1cc(C(=O)Nc2ccc(NC(=O)c3ccc(C(C)(C)C)cc3)cc2)cc(OC)c1OC	nt	nt	nt	nt	12%	nt
O=C(Cn1nc(-c2ccco2)ccc1=O)Nc1cc(C(F)(F)F)ccc1Cl	-28%	2%	16	-5%	50µM*	25
Cc1cc(NC(=O)CSc2nc3cc(C(=O)NCCCOC(C)C)ccc3c(=O)n2Cc2ccco2)no1	?	?	3	nt	0%	37
CC(=O)N(Cc1nc2sc(C)c(C)c2c(=O)[nH]1)C1CCCC1	43%	-4%	-2	1%	0%	-4
Cc1sc2nc(C(C)C)nc(SCC(=O)NCc3ccco3)c2c1C	?	?	32*	-19%	45µM*	45
CC(=O)NC1CC2CCCC(C1)N2CC(=O)N1CCCc2ccccc21 (configuration not stated)	-28%	6%	-1	-3%	5%	15
Cc1ccc(-n2c(SCc3nc(-c4ccccc4C)no3)nnc2-c2ccncc2)cc1C	nt	nt	nt	nt	9%	nt
CCOc1ccc(OCC(=O)NCCS(=O)(=O)N2CCN(c3cccc(Cl)c3)CC2)cc1	nt	nt	nt	nt	6%	nt
Cc1ccc(-c2c(C(=O)N/N=C/c3cccs3)nnn2-c2nonc2N)cc1	1.2µM*	?	-10	11%	-5%	-7
Cc1cc(=O)[nH]c(N/N=C/c2c(C)nn(-c3ccc(F)cc3)c2Cl)n1	10µM*	4.7µM*	-1	nt	-1%	-12
CN(C(=O)COC(=O)Cn1c(C(F)(F)F)nc2ccccc21)c1c(N)n(Cc2ccccc2)c(=O)[nH]c1=O	29%	25%	-5	-3%	2%	-38
COc1cccc(CN2C(=O)C(C)N(C(=O)c3ccccc3)c3ccccc32)c1 (configuration not stated)	10µM*	?	0	-5%	10%	5
CC1CCN(S(=O)(=O)c2ccc(NC(=O)CCN3C(=O)C4CC=CCC4C3=O)cc2)CC1 (configuration not stated)	?	?	nt	nt	-7%	nt
SMILES	Pf growth 96h	Pf growth 48h	CHX counter	NS1 function inh	Sm TGR inh	Shiga inhibitor
Cc1onc(-c2c(F)cccc2Cl)c1C(=O)OCC(=O)c1c[nH]c2ccccc12	?	?	-2	8%	-10%	3
O=C(Cn1ncn2c(cc3ccccc32)c1=O)NCCc1cccs1	15%	15%	-3	4%	-11%	16
COc1ccccc1Oc1ccc2c(c1)C(=O)N(CC1CCCO1)C2=O (configuration not stated)	19%	19%	37*	-4%	13%	46*
COc1ccc(C(=O)NCC(c2ccc3c(c2)OCO3)N2CCN(c3ccc(F)cc3)CC2)cc1 (configuration not stated)	nt	nt	nt	nt	5%	nt
C=CCSc1nnc(-c2sc(-c3ccccc3)nc2C)n1C	16%	-8%	42*	-12%	-13%	17
O=C(CCCN1CC=C(n2c(=O)[nH]c3ccccc32)CC1)c1ccc(F)cc1	3.3µM*	8.3µM*	-3	2%	-8%	-9
C=CCNC(=O)c1sc(-c2ccccc2)nc1C	82%	45%	17*	-1%	-14%	42*
COc1ccc(C2CC(c3ccc4ccccc4c3)=NN2C(=O)CNC2CCCCC2)cc1 (configuration not stated)	?	?	3	6%	11%	16
O=C(NCCc1cccs1)c1cccs1	?	240%	50*	nt	1%	91*
COc1ccccc1CNC(=O)CN1C(=O)c2cccc(N)c2C1=O	123%	120%	39*	-11%	14%	68*
O=C(COc1ccc(Cl)cc1)N1CCN(C(=O)c2ccccc2F)CC1	37%	13%	-7	-1%	-2%	-4
O=C(COC(=O)c1ccc(NS(=O)(=O)c2ccc(F)c(F)c2)cc1)NCC1CCCO1 (configuration not stated)	13%	9%	1	nt	1%	-6
CC(C)(C)C1C=C(Sc2ccccc2)C(=O)O1 (configuration not stated)	3%	-8%	8	3%	-2%	13
Cc1oc(-c2cccs2)nc1CS(=O)CC(=O)NCCc1ccccc1 (configuration not stated)	?	nt	-2	?	10µM*	-3
COc1cccc(CN(C)C(=O)CN2C(=O)NC(c3ccccc3)(c3ccccc3)C2=O)c1OC	12µM*	?	nt	nt	-7%	nt
Cc1nn(-c2ccccc2)c2c1N(CC(=O)N1CCN(c3ccccc3F)CC1)C(=O)CS2	nt	nt	nt	nt	-9%	nt
COc1cc(C(=O)NC2CCCc3c2cnn3-c2ccccc2F)cc(OC)c1OC (configuration not stated)	3.3µM*	?	-1	1%	2%	-4
CCOC(=O)C1(Cc2cccc(Cl)c2)CCCN(C(=O)C2CC2)C1 (configuration not stated)	-11%	-4%	14*	-10%	-3%	5
c1coc(Cn2c(SCc3nc4ccccc4[nH]3)nnc2-c2cccs2)c1	10µM*	-22%	-3	3%	-17%	-4
O=C(CNC(=O)c1cccs1)c1ccc(Br)cc1	0%	124%	39*	-7%	-1%	109*
CCN(CC)CCCC(C)NC(=O)c1cccc(S(=O)(=O)N2CCc3ccccc32)c1 (configuration not stated)	-5%	0%	-3	nt	16µM*	31
